# Screening results (PubChem BioAssay)
# EBNA-1 inh = blocks EBNA-1 binding to DNA | 0.34% of 300,000 active | EBNA-1 DNA binding, fluorescence polarization | inhibition, % at 14.8 µM; in the data active = inhibition above about 28%
# ZTA DNA inh = counter-screen for EBNA-1 inhibitors: inhibitors of Epstein-Barr virus ZTA; 0.15% of 320,000 active; AID 2234; P03206; ZTA-DNA binding, fluorescence polarization; inhibition, % at 11 µM; in the data active = inhibition above about 33%
# TPT1 inh = blocks Candida albicans tRNA 2'-phosphotransferase | inhibition, % at 5 µM | 0.81% of 300,000 active | AID 1962 | recombinant caTPT1, FP RNA substrate dephosphorylation;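 active = inhibition above the mean of all tested compounds plus 3 SD, set per screening campaign, cut at about 24% in these data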;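 also: plate controls were DMSO alone for no effect and ferristatin control at 100 nM for full effect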
# NR3A LBD binder = modulators (binders) of human NR3A ligand-binding domain. NR3A LBD differential scanning fluorimetry, Tm shift; 0% = protein alone, 100% = glycine-bound protein. Tm shift relative to glycine control, % at 25 µM. 2.5% of 340,000 active. AID 1259313;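 active = melting temperature shift of at least 10% of the positive control shift, at one fixed dose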
# Rpn11 block = Rpn11 (human) deubiquitinase inhibition | O00487 | 0.59% of 360,000 active | human 26S proteasome, Ub4-pepOG fluorescence polarization; 20S core pre-blocked with epoxomicin | inhibition, % at 20 µM;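 active = inhibition at 20 µM, scaled to each plate's controls, above about 33%, limit read from the data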
# dFosB activator = mouse delta FosB homodimer activation; P13346; purified delta FosB, TAMRA-CDK5 oligo fluorescence polarization; percent of positive-control signal above neutral wells; activation, % at 25 µM; 0.99% of 340,000 active; AID 493131;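 active = mean activation above about 17%, with every replicate also reaching it, limit read from the data, passing the limit was not always enough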
# Rpn11 inh conf = Rpn11 inhibition confirmation, single concentration; shares compounds with Rpn11 block; purified human 26S proteasome, Ub4-pepOG fluorescence polarization; proteasome pretreated with epoxomicin; inhibition, % at 20 µM; 29% of 1,900 active; AID 602318
# MMP-2 counter = MMP-2 (human) inhibition counter-screen; AID 602330; recombinant MMP-2, FRET peptide cleavage fluorescence; 4% of 1,900 active; shares compounds with Rpn11 block; inhibition, % at 20 µM;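 also: human MMP-2 activated beforehand with APMA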
# Thrombin inh = thrombin (bovine) inhibition counter-screen; inhibition, % at 20 µM; AID 602333; 13% of 1,900 active; bovine thrombin cleavage of Ub4-pepOG, fluorescence polarization; shares compounds with Rpn11 block;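 active = mean inhibition at least 40% at 20 µM, or signal 3 deviations below plate average, so some actives read negative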;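 also: plate controls were thrombin with DMSO for no effect and buffer wells lacking thrombin for full effect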
# Target sequence (P00735 whole entry, looked up): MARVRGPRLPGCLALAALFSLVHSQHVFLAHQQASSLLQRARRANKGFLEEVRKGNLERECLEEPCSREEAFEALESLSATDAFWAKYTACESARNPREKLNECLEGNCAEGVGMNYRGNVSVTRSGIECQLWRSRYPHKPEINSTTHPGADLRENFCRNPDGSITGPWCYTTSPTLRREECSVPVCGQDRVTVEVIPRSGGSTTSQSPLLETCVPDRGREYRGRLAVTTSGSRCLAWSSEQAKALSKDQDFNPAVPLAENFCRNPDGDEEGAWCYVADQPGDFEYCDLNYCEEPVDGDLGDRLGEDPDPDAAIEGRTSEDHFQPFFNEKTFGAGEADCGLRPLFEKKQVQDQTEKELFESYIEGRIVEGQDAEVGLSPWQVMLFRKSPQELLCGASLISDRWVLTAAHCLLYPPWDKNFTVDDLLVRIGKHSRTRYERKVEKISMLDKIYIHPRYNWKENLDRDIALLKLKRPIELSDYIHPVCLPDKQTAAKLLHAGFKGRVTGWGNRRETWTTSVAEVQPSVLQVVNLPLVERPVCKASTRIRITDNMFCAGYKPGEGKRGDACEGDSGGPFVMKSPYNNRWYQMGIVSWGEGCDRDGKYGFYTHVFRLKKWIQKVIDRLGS
# Active calls of the source: *; u = inconclusive; x = no result shown; + = active, no number. Hits are enriched below; roughly 4.5% of the tested compounds scored in any of these assays. Rule as the data show it, unless noted: active = inhibition above about 40%; inactive = the rest.
SMILES,EBNA-1 inh,ZTA DNA inh,TPT1 inh,NR3A LBD binder,Rpn11 block,dFosB activator,Rpn11 inh conf,MMP-2 counter,Thrombin inh
CCOC(=O)C1=C(c2ccccc2)NC(=S)NC1C (stereo unspecified),-18.6,-5.3,-3.0,0.2,112.4*,-7.9,-14.3,-38.6,-25.8
O=C1c2ccccc2C(=O)c2cc(N3CCCCC3)ccc21,x,x,x,38.3*,42.9*,-5.8,24.4,-17.5,20.8
CCOC(=O)CC(=O)CSc1nc(-c2cccnc2)ccc1C#N,-8.5,-0.8,13.6,-0.1,41.2*,-4.4,-5.0,-26.3,-10.2
CCOC(=O)c1c(C)c2c(=O)[nH]cnc2n1-c1ccccc1,10.2,-2.6,-3.2,0.2,-4.3,-7.8,x,x,x
CCN1/C(=C\c2ccc3cc(C)ccc3[n+]2CC)Sc2cc(C)c(C)cc21,x,x,x,-3.0,91.8*,1.0,88.7*,-140.5,144.8*
Cn1ncc(Cl)c1C(=O)Nc1ccc(CN2CCCCC2)cc1,4.1,-4.2,-1.5,1.5,-4.5,4.3,x,x,x
COc1ccc(NC(=O)c2cc(Br)ccc2Cl)c([N+](=O)[O-])c1,-5.2,-25.6,1.3,3.0,4.0,7.4,x,x,x
Cc1cc(NC(=O)CN2C(=O)/C(=C/c3cccc(Br)c3)SC2=S)no1,5.6,5.8,3.7,-0.4,45.1*,19.0*,12.6,-72.9,-47.4
CCN(CCO)c1nc(NCc2ccccc2)c2cnn(C)c2n1,10.4,-2.7,0.8,-0.1,-9.2,-7.9,x,x,x
CC(C)Nc1nc(Oc2ccc(=O)n(-c3ccccc3)n2)nc(N(C)C)n1,4.2,8.7,-2.4,4.5,44.2*,2.3,4.8,-6.7,1.6
COc1cccc(/C=N/NC(=O)c2[nH]c(C)c(C(=O)N/N=C/c3cccc(OC)c3)c2C)c1,2.6,-1.6,1.7,-14.8,57.2*,-10.2,44.8*,-2.0,1.8
N/C(=N\NS(=O)(=O)c1ccc(Cl)cc1)c1ccccn1,14.6,-1.4,0.6,-1.3,3.2,-5.0,x,x,x
Cc1noc(C)c1NC(=O)N(C)C[C@H]1Oc2ccc(NS(=O)(=O)c3ccc(F)cc3)cc2C(=O)N([C@H](C)CO)C[C@@H]1C,x,x,x,1.1,60.1*,4.4,-3.8,-6.7,5.1
CCOC(=O)CCC(=O)N1CCOCCN(C(=O)CCC(=O)OCC)CCOCC1,-4.6,-8.9,3.1,1.8,47.0*,-9.7,-3.3,10.6,30.3
COc1ccc(Br)c(C(=O)Nc2cccc(S(=O)(=O)N3CCOCC3)c2)c1,x,-4.0,x,1.2,-4.0,-3.4,x,x,x
Cc1ccc2nc(/N=C(\N)NC(=O)N3c4ccccc4Sc4ccccc43)nc(C)c2c1,11.5,7.6,-3.0,-1.5,45.4*,-1.5,-3.8,31.6,-14.4
CC(C)CC1=NN2C(=N)/C(=C\c3coc4ccccc4c3=O)C(=O)N=C2S1,x,x,x,-1.6,x,-5.7,x,x,x
COc1ccc(C2CC(c3cccs3)=NN2C(=O)CSC2=NCCS2)cc1 (stereo unspecified),1.5,-7.3,3.0,-1.7,80.5*,-7.9,17.7,-18.3,10.1
CN(C)S(=O)(=O)c1cccc(-c2nnc(SCC(=O)NCCCCCC(=O)O)n2-c2ccc(F)cc2)c1,4.0,5.0,0.5,0.4,-13.6,-4.2,x,x,x
O=C(NC1CCCCC1)c1cc([N+](=O)[O-])[nH]n1,-0.3,-5.2,0.7,-4.6,-3.0,2.4,x,x,x
COC(=O)Cn1c(=NC(=O)c2nc3ccccc3s2)sc2cc(S(N)(=O)=O)ccc21,3.0,11.9,1.8,-2.4,47.2*,u,-6.1,18.6,-9.4
COc1ccc(S(=O)(=O)N(C)C[C@H]2Oc3c(NC(=O)Nc4ccccc4)cccc3C(=O)N([C@H](C)CO)C[C@@H]2C)cc1,x,x,x,-9.6,0.8,-26.8,x,x,x
CCCCCCCCCCOC(=O)Cn1c(COc2ccc(Cl)cc2)[n+](C)c2ccccc21,-4.4,25.9,-4.5,20.7*,51.6*,-118.4,49.8*,-5.0,-17.6
Cc1csc(Nc2ccc(Cl)cc2)n1,4.9,5.1,0.1,4.7,-0.6,3.1,x,x,x
